Measurements from article PMC12136788.
Positions count from the first letter of the chain named. In all, about 5,800 sequences were measured (“enrichment r”: median about 0.68, highest 2% from about 11 on). What follows is part of a selection rich in the highest values, with near analogues and random picks from the rest.

B1: ENSG00000136451:be:win_3701|3pUTR|ENSG00000136451|bound_else_gene|NA|bound_elsewhere_windowed (ssRNA)
RNA: GGGAGUUCUACAGUCCGACGAUCUCUCUGGUGGGCUGGCAGUCAUAAUUCACAAUUCAGACAGCCCAGGCUUCCUCCACAGUGGUCCAAGGAGCAGUCCUCAGUGGGGGCAGGUGUGGGCCCUACCCCUAAGCUAGAAUGUGGCAACAGAGGAUUGAGCAUCA
B2: ENSG00000107863:be:win_451|CDS|ENSG00000107863|bound_else_gene|NA|bound_elsewhere_windowed (ssRNA)
RNA: GGGAGUUCUACAGUCCGACGAUCUUGGAACUUAGUGUUAUGCCAAAAGAUGAAGACAUUCUCCAAGUGCUACAGUUUACAAAGGAUGUCACAGCACUGGCAUAUUCUCAAGAUGCCUACCUGAAAGGCAACGAAGCUUAUAGCCAACAGAGGAUUGAGCAUCA
B3: chr9:96387934:96388035:-|3pUTR|ENSG00000165244|msi1|total|mutant (ssRNA)
RNA: GGGAGUUCUACAGUCCGACGAUCAAUAUUUUGUAAAUAUGGACUGCACAGUACAGGGCCGAAAACUACAUAUUGUGGGAAGCCCGAUUUUGCAAGUUUAAUGCAUUCAUUGGAAGCAGUUCUCACAGGAAGCACUUUCUGAAUCAACAGAGGAUUGAGCAUCA
B4: chr20:32237940:32238012:+|3pUTR|ENSG00000101346|msi1_unk|FALSE|overlapping (ssRNA)
RNA: GGGAGUUCUACAGUCCGACGAUCUUUCAAAGAUACAAAUAUUUACAUAGUUUUAAUCAUGUAAUAUAUACAAUUUAAUGUCCUAGUGUUUUACUUAAUAGUGUAUCAUGUUUUCCCUGUUGGUAUGUAGCCUGGAUAAAUGCUCAACAGAGGAUUGAGCAUCA
B5: chr17:3662948:3663056:-|3pUTR|ENSG00000213977|unk|total|mutant (ssRNA)
RNA: GGGAGUUCUACAGUCCGACGAUCAGUUUGAUACAAAAUGUUUUUAUCGUACUCUUUGGAGAUGCCCAUUCUACUUUUGAAUUCCGCUUUUACUAAUUCGCAUCUGGAAGCUCAGCAAGUGCACAAGCCUUACUUUGGUUACCGCAACAGAGGAUUGAGCAUCA
B6: chr5:76617584:76618642:-|CDS|ENSG00000164220|control|control|control (ssRNA)
RNA: GGGAGUUCUACAGUCCGACGAUCUGAUGGCUUAUAUUUUAUAUAUCUCAUAGCUUUGUGCCUGGGUAGUCUUAAUAGUUGCUUAGAUCCAUUCCUUUAUUUUCUCAUGUCAAAAACCAGAAAUCACUCCACUGCUUACCUUACCAACAGAGGAUUGAGCAUCA
B7: chr4:168927217:168927233:+|3pUTR|ENSG00000129116|msi1_unk|total|mutant (ssRNA)
RNA: GGGAGUUCUACAGUCCGACGAUCAACCACCCAAAUGACCAAGGCAUAUACCGUAUUUGGAGGAAUCAGGGGUUUGGAAGGAGCCGGGAGGAGAAUGAAGGAAAAUGCAACCAGCAUGAUUACCGUGUGUUCAUUCCGAUAAAACAACAGAGGAUUGAGCAUCA
B8: ENSG00000198589:be:win_7401|CDS|ENSG00000198589|bound_else_gene|NA|bound_elsewhere_windowed (ssRNA)
RNA: GGGAGUUCUACAGUCCGACGAUCUUCUCAACUACUCAUAGAGCCCCAUCCUCCCAGAGGUUCUGCCAUGCAAGUGAGUCCAUUGAUGUUCACAGACAAAGCCCAGCAGGAUGUUAUCAUGGUCCUCAAGUUUCCCUCCAACUCCAACAGAGGAUUGAGCAUCA
B9: chr5:128187618:128187661:+|3pUTR|ENSG00000064651|msi1_unk|total|mutant (ssRNA)
RNA: GGGAGUUCUACAGUCCGACGAUCUCCUUUAUAAGUCAUUAAAAUAAUGUUUCAUCAAAUGGUUAAAUGGACCACUGGUUUCUCCGAGAAAUGUUUUCCGGCUUAAUUCAUUCAAUUGUCAAGUACACUCCGUCUUAAUACACUCAACAGAGGAUUGAGCAUCA
B10: chr1:159061598:159062691:-|three_prime_utr|ENSG00000163568|control|control|control (ssRNA)
RNA: GGGAGUUCUACAGUCCGACGAUCUCAAUCAGAUUGUAAGUUACCUGAAAGCUGCAGUUCACAGGCUCCUCUCUCCACCAAAUUAGGAUAGAAUAAUUGCUGGAUAAACAAAUUCAGAAUAUCAACAGAUGAUCACAAUAAACACAACAGAGGAUUGAGCAUCA
B11: chr10:95606323:95606429:-|3pUTR|ENSG00000059573|unk|FALSE|bound_elsewhere (ssRNA)
RNA: GGGAGUUCUACAGUCCGACGAUCCCAUGGCUGCUUUGUGUCACCUCAGUGACUUACAGUCCCCCUUGGCAUUUAGUUGGUACUAGAGCCAGUCAUCCUUAACAAAUCUUUUCACAUUUUAUUUCUUUCACAUGUAGUCAUCUUCAACAGAGGAUUGAGCAUCA
B12: chr10:95606323:95606429:-|3pUTR|ENSG00000059573|unk|total|mutant (ssRNA)
RNA: B11 RNA with U73C, A74C, U83C, A84C, U134C, A135C
B13: chrX:107070192:107070425:-|CDS|ENSG00000089682|control|control|control (ssRNA)
RNA: GGGAGUUCUACAGUCCGACGAUCCGUUCUAGGAGCCAAAUGGCAGAAAAGGACUGGGAGGACCUCAACAUUUAGUAUUCUCUUAGUUUCCUUGCUUUCAGAAACAGUGUUCACAUCUUCAGCCAUGUAUGGCAUUCCCCAUCUCAACAGAGGAUUGAGCAUCA
B14: chr14:106116634:106116941:-|CDS|ENSG00000211941|control|control|control (ssRNA)
RNA: GGGAGUUCUACAGUCCGACGAUCUGGAUCCGCCAGGCUCCAGGGAAGGGGCUGGAGUGGGUUUCAUACAUUAGUAGUAGUAGUAGUUACACAAACUACGCAGACUCUGUGAAGGGCCGAUUCACCAUCUCCAGAGACAACGCCCAACAGAGGAUUGAGCAUCA

The binders below were run against T1, UNK ZnF1-6 (called full-length) (human, UniProt Q9C0B0 30-357) (assay: nsRBNS (natural sequence RNA bind-n-seq); RBNS binding buffer (assumed for nsRBNS): 25 mM Tris pH 7.5, 150 mM KCl, 3 mM MgCl2, 0.01% Triton X-100, 500 ug/ml BSA, 20 U/ml SUPERase-In, 4 C; UNK is unkempt and MSI1 is Musashi-1; names of the RNAs are library labels; protein concentration not given here; high values mean tight binding).
T1 sequence: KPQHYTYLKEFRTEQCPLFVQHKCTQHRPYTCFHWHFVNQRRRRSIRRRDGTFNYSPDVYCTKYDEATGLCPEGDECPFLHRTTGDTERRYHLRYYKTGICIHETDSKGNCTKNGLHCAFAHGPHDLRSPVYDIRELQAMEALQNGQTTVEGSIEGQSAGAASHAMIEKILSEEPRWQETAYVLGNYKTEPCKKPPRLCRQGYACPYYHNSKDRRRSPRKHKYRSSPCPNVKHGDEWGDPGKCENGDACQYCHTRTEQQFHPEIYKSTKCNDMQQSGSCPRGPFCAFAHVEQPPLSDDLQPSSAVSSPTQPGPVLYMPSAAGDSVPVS

Binder	binding signal
B1	0.776 enrichment R
B2	0.399 enrichment R
B3	0.299 enrichment R
B4	4.06 enrichment R
B5	0.437 enrichment R
B6	4.63 enrichment R
B7	0.58 enrichment R
B8	0.555 enrichment R
B9	0.678 enrichment R
B10	1.86 enrichment R
B11	15.5 enrichment R
B12	6.24 enrichment R
B13	3.69 enrichment R
B14	1.12 enrichment R
